Inconclusive results are not listed. The source made the active and inactive calls. How the source made its calls, unless noted: active means hit-call score of the fitted dose curve at least 0.9, where 1 is the maximum; inactive means score below 0.9.
Tests used:
[1] = ATG_NFI_CIS: Attagene CIS-FACTORIAL HepG2 Assay for human Nuclear Factor I (NFI) (AID 2282989); settings: HepG2 cis-regulatory reporter, NFI response element transcription; actives raise or lower the signal
Outline: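 Cells: human liver HepG2, transiently transfected with promoter-regulated reporter transcription units. Exposure 24 h. Detection: fluorescent RT-PCR products separated by capillary electrophoresis, normalised to DMSO negative control.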

[2] = target: Myc proto-oncogene protein (Homo sapiens) (UniProt P01106); test: ATG_Myc_CIS: Attagene CIS-FACTORIAL HepG2 Assay for human Myelocytomatosis (Myc) Proto-Oncogene Transcription Factor (AID 2282990); settings: HepG2, Attagene cis-reporter transcription factor activity; actives raise or lower the signal
Sequence of Myc proto-oncogene protein (Homo sapiens) (P01106 whole entry, looked up): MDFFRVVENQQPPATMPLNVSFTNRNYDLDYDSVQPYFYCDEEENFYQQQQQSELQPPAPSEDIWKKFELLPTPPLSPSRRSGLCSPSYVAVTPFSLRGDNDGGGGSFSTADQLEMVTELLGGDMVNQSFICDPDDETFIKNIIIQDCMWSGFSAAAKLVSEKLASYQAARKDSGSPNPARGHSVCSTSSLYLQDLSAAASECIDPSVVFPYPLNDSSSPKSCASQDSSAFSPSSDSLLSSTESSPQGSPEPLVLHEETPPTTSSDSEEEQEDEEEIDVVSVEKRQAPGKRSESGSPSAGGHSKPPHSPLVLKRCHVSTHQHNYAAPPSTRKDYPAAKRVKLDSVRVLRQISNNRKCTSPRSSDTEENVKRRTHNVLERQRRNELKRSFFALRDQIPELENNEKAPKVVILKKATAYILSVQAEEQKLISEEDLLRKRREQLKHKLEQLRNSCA
Outline: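 Transiently transfected HepG2 cells bearing cis-promoter reporter units for endogenous transcription factors; 24 h exposure. Reporter mRNA measured by RT-PCR, 6-FAM primer extension, HpaI cut and capillary electrophoresis; bidirectional fit relative to DMSO.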

[3] = ATG_NF_kB_CIS: Attagene CIS-FACTORIAL HepG2 Assay for human Nuclear Factor Kappa B (NF-kB) (AID 2282991); settings: HepG2 Attagene cis-factorial NF-kB reporter mRNA; actives raise or lower the signal
Outline: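 Endogenous transcription factor activity in HepG2 was captured via cis-regulated reporter constructs; after 24 h dosing, reporter mRNA was reverse-transcribed, amplified, fluorescently labelled and sized by capillary electrophoresis, with activity fitted bidirectionally relative to DMSO.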

[4] = ATG_NRF2_ARE_CIS: Attagene CIS-FACTORIAL HepG2 Assay for human Nuclear Factor Erythroid 2 Related Factor 2 (NFR2) response to Antioxidant Response Elements (ARE) (AID 2282992); settings: HepG2 Attagene ARE/NRF2 reporter, transcription factor activity; actives raise or lower the signal;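 on AC50: reporter mRNA level measured by RT-PCR and capillary electrophoresis fluorescence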
Outline: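 Fluorescence intensity of reporter-specific cDNA fragments, separated by capillary electrophoresis, reflects mRNA induction in transfected HepG2 cells at 24 h. Activity is fitted bidirectionally, DMSO serving as baseline.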

[5] = ATG_Oct_MLP_CIS: Attagene CIS-FACTORIAL HepG2 Assay for human Octamer-Binding Transcription Factor (Oct) (AID 2282993); settings: HepG2 Attagene cis-factorial Oct reporter, mRNA; actives raise or lower the signal
Outline: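 HepG2, transient MRTU transfection, cis promoter elements; 24 h dosing; RT-PCR/CE fluorescence read-out of reporter mRNA; fit both directions vs DMSO.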

[6] = target: Cellular tumor antigen p53 (Homo sapiens) (UniProt P04637); test: ATG_p53_CIS: Attagene CIS-FACTORIAL HepG2 Assay for human p53 Transcription Factor (AID 2282994); settings: HepG2 p53 cis-element reporter, Attagene mRNA; actives raise or lower the signal
Sequence of Cellular tumor antigen p53 (Homo sapiens) (P04637 whole entry, looked up): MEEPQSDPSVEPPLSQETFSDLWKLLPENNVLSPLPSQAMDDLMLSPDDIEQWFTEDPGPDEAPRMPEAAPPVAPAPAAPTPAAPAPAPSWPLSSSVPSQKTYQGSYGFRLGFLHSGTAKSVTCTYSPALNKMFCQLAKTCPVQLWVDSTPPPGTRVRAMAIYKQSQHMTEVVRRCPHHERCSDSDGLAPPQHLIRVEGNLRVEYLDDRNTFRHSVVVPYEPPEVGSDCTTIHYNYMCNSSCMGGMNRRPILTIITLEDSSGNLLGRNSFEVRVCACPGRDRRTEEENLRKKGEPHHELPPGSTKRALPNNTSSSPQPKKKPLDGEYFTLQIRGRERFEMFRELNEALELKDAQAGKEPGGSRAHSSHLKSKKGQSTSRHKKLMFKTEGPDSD
Outline: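 Transiently transfected HepG2 (multiple cis reporter transcription units); exposure 24 h; reporter RNA via RT-PCR, 6-FAM extension, 2 h HpaI digest at 37 C, CE detection; DMSO baseline.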

[7] = BSK_3C_TissueFactor: BioMAP Diversity Plus: 3C Assay for Tissue Factor Biomarker Activity (AID 2282997); settings: BioMAP 3C HUVEC, tissue factor biomarker readout; actives raise or lower the signal
Outline: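 After a 24 h chemical exposure of primary human umbilical vein endothelial cells, Tissue Factor levels were quantified by ELISA.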

[8] = BSK_3C_uPAR: BioMAP Diversity Plus: 3C Assay for Urokinase-type plasminogen activator receptor (uPAR) Biomarker Activity (AID 2282998); settings: BioMAP 3C HUVEC, uPAR biomarker ELISA; actives raise or lower the signal
Outline: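 A multiplexed primary-cell system built on human umbilical vein endothelium was used, with chemical present for 24 h before reading. Cell-surface uPAR was detected by ELISA; signal change in either direction counted against DMSO.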

[9] = BSK_3C_VCAM1: BioMAP Diversity Plus: 3C Assay for Vascular cell adhesion molecule 1 (VCAM1) Biomarker Activity (AID 2282999); settings: BioMAP 3C HUVEC, VCAM1 ELISA, cytokine-stimulated; actives raise or lower the signal
Outline: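 HUVEC primary cells, 24 h compound exposure; VCAM-1 by ELISA; gain/loss of signal fitted bidirectionally vs DMSO baseline.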

[10] = BSK_4H_Eotaxin3: BioMAP Diversity Plus: 4H Assay for Eotaxin 3 Biomarker Activity (AID 2283000); settings: primary human endothelial cells (HUVEC); actives raise or lower the signal
Outline: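 Chemicals were added to human umbilical vein endothelium cultures, and Eotaxin-3 was quantified by ELISA at 24 h. Values were derived by bidirectional fitting with DMSO serving as negative control and activity baseline.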

[11] = target: human Peroxisome Proliferator-activated Receptor delta (PPARd), PPARD (gene 5467) (UniProt Q03181); test: ATG_PPARd_TRANS: Attagene TRANS-FACTORIAL HepG2 Assay for human Peroxisome Proliferator-activated Receptor delta (PPARd) (AID 2283002; active means hit-call score of the fitted dose curve at least 0.9, where 1 is the maximum)
Sequence of human Peroxisome Proliferator-activated Receptor delta (PPARd), PPARD (gene 5467) (Q03181 whole entry, looked up, the tested form may be a part): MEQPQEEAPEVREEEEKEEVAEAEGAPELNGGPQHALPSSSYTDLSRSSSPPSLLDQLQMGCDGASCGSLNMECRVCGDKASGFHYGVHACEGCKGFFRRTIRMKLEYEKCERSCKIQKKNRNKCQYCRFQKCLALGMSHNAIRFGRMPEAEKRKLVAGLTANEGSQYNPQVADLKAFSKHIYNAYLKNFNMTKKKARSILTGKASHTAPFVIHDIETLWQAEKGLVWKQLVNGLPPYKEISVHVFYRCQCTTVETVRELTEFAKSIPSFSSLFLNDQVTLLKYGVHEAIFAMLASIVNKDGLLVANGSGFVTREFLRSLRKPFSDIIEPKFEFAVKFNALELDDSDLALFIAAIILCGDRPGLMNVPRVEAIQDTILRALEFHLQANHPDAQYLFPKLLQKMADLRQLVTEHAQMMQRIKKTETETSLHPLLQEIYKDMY
Outline: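 HepG2 cells transiently transfected with GAL4-UAS multiplexed reporter units driven by exogenous chimeric NR-GAL4 proteins; 24 h compound exposure. Reporter mRNA measured by RT-PCR, 6-FAM primer extension, HpaI digestion and capillary electrophoresis; gain of signal fitted relative to DMSO.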

[12] = read-out: Intercellular Adhesion Molecule 1 (ICAM1), ICAM1 (gene 3383); test: BSK_3C_ICAM1: BioMAP Diversity Plus: 3C Assay for Intercellular Adhesion Molecule 1 (ICAM1) Biomarker Activity (AID 2283003); settings: primary human endothelial cells (HUVEC); actives raise or lower the signal
Outline: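 ELISA read-out of ICAM-1; HUVEC (primary human), 3C system, 24 h post-dosing; bidirectional fit vs DMSO baseline.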

[13] = BSK_3C_Proliferation: Cell Proliferation Assessment in the BioMAP Diversity Plus: 3C Assay (AID 2283006); settings: primary human endothelial cells (HUVEC);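 on AC50: potency may reflect either rise or fall in cell number versus DMSO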
Outline: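 HUVEC, sub-confluent; 48 h chemical exposure; 10% TCA fix, 0.1% SRB stain, A560 total protein. Gain or loss of signal fitted both directions vs DMSO control.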

[14] = target: Peroxisome proliferator-activated receptor gamma (Homo sapiens) (UniProt P37231); test: ATG_PPARg_TRANS: Attagene TRANS-FACTORIAL HepG2 Assay for human Peroxisome Proliferator-activated Receptor-gamma (PPARg) (AID 2283007; active means hit-call score of the fitted dose curve at least 0.9, where 1 is the maximum)
Sequence of Peroxisome proliferator-activated receptor gamma (Homo sapiens) (P37231 whole entry, looked up, the tested form may be a part): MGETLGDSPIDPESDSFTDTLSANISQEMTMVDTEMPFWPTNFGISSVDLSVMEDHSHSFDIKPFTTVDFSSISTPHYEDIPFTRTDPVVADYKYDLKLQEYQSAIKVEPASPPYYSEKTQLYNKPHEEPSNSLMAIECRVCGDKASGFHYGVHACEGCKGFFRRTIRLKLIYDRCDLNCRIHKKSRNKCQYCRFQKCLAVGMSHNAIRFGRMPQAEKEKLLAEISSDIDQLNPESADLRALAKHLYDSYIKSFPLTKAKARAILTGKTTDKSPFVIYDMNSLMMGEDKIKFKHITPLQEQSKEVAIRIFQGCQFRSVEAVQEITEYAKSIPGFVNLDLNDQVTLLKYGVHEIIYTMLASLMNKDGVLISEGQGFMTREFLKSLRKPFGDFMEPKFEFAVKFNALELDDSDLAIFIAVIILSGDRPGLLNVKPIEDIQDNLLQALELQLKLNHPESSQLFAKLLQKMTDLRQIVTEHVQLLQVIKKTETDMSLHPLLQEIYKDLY
Outline: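 A TRANS-format multiplexed reporter assay measures activity of an exogenous chimeric NR-Gal4 protein in HepG2 cells. After 24 h of chemical exposure, reporter transcripts are amplified, fluorescently labelled and sized by capillary electrophoresis, with gain of signal scored against DMSO.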

[15] = target: Nuclear receptor subfamily 1 group I member 2 (Homo sapiens) (UniProt O75469); test: ATG_PXR_TRANS: Attagene TRANS-FACTORIAL HepG2 Assay for human Pregnane X Receptor (PXR) (AID 2283008; active means hit-call score of the fitted dose curve at least 0.9, where 1 is the maximum)
Sequence of Nuclear receptor subfamily 1 group I member 2 (Homo sapiens) (O75469 whole entry, looked up, the tested form may be a part): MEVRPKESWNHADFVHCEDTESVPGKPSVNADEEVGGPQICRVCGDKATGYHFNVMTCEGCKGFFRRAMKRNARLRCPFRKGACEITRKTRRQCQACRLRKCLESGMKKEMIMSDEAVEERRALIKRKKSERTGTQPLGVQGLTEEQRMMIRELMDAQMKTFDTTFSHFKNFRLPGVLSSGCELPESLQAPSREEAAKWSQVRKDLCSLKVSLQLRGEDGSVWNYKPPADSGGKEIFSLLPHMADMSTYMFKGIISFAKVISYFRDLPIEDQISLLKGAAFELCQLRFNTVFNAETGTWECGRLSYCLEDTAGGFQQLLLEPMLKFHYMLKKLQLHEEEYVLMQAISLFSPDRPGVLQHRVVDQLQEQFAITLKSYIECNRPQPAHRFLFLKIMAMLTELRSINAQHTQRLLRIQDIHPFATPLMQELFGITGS
Outline: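 Transient HepG2 transfectants carrying multiplexed reporter transcription units; PXR activity read through a Gal4 chimera. 24 h exposure. RT-PCR/CE fluorescence; upward curve fit referenced to DMSO.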

[16] = target: human RAR-related Orphan Receptor beta (RORb), RORB (gene 6096) (UniProt Q92753); test: ATG_RORb_TRANS: Attagene TRANS-FACTORIAL HepG2 Assay for human RAR-related Orphan Receptor beta (RORb) (AID 2283010; active means hit-call score of the fitted dose curve at least 0.9, where 1 is the maximum)
Sequence of human RAR-related Orphan Receptor beta (RORb), RORB (gene 6096) (Q92753 whole entry, looked up, the tested form may be a part): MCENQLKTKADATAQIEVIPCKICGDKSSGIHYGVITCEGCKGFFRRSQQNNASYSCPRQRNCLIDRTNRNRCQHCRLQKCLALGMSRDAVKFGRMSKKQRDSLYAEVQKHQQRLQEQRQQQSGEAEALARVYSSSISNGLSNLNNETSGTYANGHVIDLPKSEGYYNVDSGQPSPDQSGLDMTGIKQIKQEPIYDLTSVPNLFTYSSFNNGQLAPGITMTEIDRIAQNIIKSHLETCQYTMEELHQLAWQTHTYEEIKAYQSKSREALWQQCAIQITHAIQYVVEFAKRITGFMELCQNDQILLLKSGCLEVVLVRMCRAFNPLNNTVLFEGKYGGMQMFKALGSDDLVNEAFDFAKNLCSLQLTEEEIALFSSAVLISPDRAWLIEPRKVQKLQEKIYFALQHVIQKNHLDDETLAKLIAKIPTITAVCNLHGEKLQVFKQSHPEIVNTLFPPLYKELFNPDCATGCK
Outline: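 HepG2, transient MRTU transfection (GAL4-UAS reporters, exogenous NR-Gal4 chimeras); 24 h compound exposure; total RNA → RT-PCR → 6-FAM primer extension → HpaI digest → CE fluorescence. Positive direction vs DMSO baseline.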

[17] = target: Retinoic acid receptor alpha (Homo sapiens) (UniProt P10276); test: ATG_RARa_TRANS: Attagene TRANS-FACTORIAL HepG2 Assay for human Retinoic Acid Receptor alpha (RARa) (AID 2283005; active means hit-call score of the fitted dose curve at least 0.9, where 1 is the maximum;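 on AC50: potency for increased reporter signal meaning RARa activation over DMSO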)
Sequence of Retinoic acid receptor alpha (Homo sapiens) (P10276 whole entry, looked up, the tested form may be a part): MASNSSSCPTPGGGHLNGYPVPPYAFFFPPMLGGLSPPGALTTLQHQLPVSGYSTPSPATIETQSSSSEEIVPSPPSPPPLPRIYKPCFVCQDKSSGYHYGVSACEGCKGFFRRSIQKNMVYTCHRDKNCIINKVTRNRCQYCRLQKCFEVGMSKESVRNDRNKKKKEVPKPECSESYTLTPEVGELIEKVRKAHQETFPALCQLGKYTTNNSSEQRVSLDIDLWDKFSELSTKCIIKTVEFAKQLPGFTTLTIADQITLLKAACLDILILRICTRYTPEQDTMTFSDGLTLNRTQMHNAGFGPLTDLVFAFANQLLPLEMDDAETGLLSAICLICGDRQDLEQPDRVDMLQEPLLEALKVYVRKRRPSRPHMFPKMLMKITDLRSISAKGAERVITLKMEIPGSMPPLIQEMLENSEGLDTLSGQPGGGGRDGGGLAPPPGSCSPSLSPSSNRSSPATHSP
Outline: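 HepG2 transiently transfected with multiplex GAL4-UAS reporter units including a human RARa–GAL4 chimera; 24 h compound exposure. Reporter mRNA quantified by RT-PCR, 6-FAM labeling and capillary electrophoresis; gain of signal versus DMSO.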

[18] = target: human Retinoic Acid Receptor gamma (RARg), RARG (gene 5916) (UniProt P13631); test: ATG_RARg_TRANS: Attagene TRANS-FACTORIAL HepG2 Assay for human Retinoic Acid Receptor gamma (RARg) (AID 2283009; active means hit-call score of the fitted dose curve at least 0.9, where 1 is the maximum)
Sequence of human Retinoic Acid Receptor gamma (RARg), RARG (gene 5916) (P13631 whole entry, looked up, the tested form may be a part): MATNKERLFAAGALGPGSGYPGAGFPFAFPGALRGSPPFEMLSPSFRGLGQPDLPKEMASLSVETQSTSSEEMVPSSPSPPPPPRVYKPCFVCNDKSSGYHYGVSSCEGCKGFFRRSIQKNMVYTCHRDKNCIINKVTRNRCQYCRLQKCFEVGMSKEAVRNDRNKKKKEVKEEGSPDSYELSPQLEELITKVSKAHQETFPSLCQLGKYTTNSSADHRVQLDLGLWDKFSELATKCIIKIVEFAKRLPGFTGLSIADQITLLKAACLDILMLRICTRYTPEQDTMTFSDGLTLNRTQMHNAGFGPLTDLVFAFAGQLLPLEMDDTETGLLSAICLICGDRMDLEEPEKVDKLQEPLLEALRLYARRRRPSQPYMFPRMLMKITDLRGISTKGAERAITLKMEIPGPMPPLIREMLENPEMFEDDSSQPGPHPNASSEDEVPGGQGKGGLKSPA
Outline: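 Readout: reporter transcript levels via RT-PCR, 6-FAM primer-extension labelling, HpaI digestion and capillary electrophoresis. Cells: HepG2 carrying transfected RARg-GAL4 chimera plus UAS reporter set. Dosing 24 h; DMSO negative control.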

[19] = target: human Retinoic Acid Receptor beta (RARb), RARB (gene 5915) (UniProt P10826); test: ATG_RARb_TRANS: Attagene TRANS-FACTORIAL HepG2 Assay for human Retinoic Acid Receptor beta (AID 2283004; active means hit-call score of the fitted dose curve at least 0.9, where 1 is the maximum)
Sequence of human Retinoic Acid Receptor beta (RARb), RARB (gene 5915) (P10826 whole entry, looked up): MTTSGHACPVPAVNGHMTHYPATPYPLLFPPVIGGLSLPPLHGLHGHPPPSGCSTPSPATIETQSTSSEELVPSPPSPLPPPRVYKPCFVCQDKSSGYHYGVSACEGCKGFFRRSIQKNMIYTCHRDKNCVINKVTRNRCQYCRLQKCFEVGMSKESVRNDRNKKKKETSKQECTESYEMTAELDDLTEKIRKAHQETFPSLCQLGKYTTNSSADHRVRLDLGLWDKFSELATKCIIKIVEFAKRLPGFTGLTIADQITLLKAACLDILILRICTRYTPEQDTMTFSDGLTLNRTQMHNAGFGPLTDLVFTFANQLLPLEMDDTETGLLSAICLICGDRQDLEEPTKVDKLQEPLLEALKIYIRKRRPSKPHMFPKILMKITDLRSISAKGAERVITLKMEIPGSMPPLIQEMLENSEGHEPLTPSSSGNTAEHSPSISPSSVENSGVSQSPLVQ
Outline: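 Transient transfection of HepG2 with multiple reporter units → chemical dosing, 24 h → total RNA isolation → RT with oligo(dT) → reporter-specific PCR, 6-FAM primer extension, HpaI digest → capillary electrophoresis. Positive direction vs DMSO control.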

Measured: AC50

CCOP(=S)(OCC)Oc1ccc([N+](=O)[O-])cc1
active: [4] 23.5 µM | [5] 50 µM | [14] 28.8 µM | [15] 19.9 µM
inactive: [1] | [2] | [3] | [6] | [7] | [8] | [9] | [10] | [11] | [12] | [13] | [16]

CCOP(=S)(Oc1cnc(C(C)(C)C)nc1)OC(C)C (stereo not drawn)
active: [3] 22.4 µM | [4] 14.1 µM | [5] 2.06 µM | [7] 31.9 µM | [8] 36.2 µM | [9] 36.8 µM | [10] 31.9 µM | [13] 33.3 µM
inactive: [1] | [2] | [6] | [11] | [12] | [17] | [14] | [15] | [18] | [16]

CCOP(=S)(OCC)Oc1cc(C)nc(C(C)C)n1
inactive: [1] | [2] | [3] | [5] | [6] | [7] | [8] | [9] | [10] | [11] | [12] | [13] | [15]
active: [4] 15.9 µM | [14] 50 µM

CCOP(=O)(NC(C)C)Oc1ccc(SC)c(C)c1 (stereo not drawn)
inactive: [1] | [2] | [3] | [6] | [7] | [8] | [9] | [10] | [11] | [12] | [19] | [17] | [13] | [15] | [18] | [16]
active: [4] 5.22 µM | [5] 11.2 µM | [14] 32.3 µM

Nc1nc(N)nc(NC2CC2)n1
inactive: [1] | [2] | [3] | [4] | [5] | [6] | [7] | [8] | [9] | [10] | [11] | [12] | [19] | [17] | [13] | [15] | [18] | [16]

COc1cccc(C(=O)NN(C(=O)c2cc(C)cc(C)c2)C(C)(C)C)c1C
inactive: [1] | [2] | [3] | [4] | [5] | [6] | [7] | [8] | [9] | [10] | [12] | [19] | [17] | [13] | [14] | [15]

FC(F)C(F)(F)OCC(Cn1cncn1)c1ccc(Cl)cc1Cl (stereo not drawn)
active: [4] 35.9 µM | [5] 46.5 µM | [8] 36.7 µM | [10] 28.4 µM | [17] 13.2 µM | [13] 20 µM
inactive: [1] | [2] | [3] | [6] | [7] | [9] | [11] | [12] | [19] | [14] | [15] | [18]

CCCOCC(=Nc1ccc(Cl)cc1C(F)(F)F)n1ccnc1
inactive: [1] | [2] | [3] | [5] | [6] | [19] | [15] | [18]
active: [4] 7 µM | [7] 28.8 µM | [8] 31.7 µM | [9] 33.6 µM | [10] 34.4 µM | [12] 29.7 µM | [17] 1.1 µM | [13] 33.4 µM | [14] 1.36 µM

N#CSCSC#N
active: [7] 5.49 µM | [8] 5.93 µM | [9] 8.79 µM | [10] 6.94 µM | [12] 8.09 µM | [13] 2.07 µM
inactive: [1] | [2] | [3] | [4] | [5] | [6] | [11] | [19] | [17] | [14] | [15] | [18]

CCC(CC)Nc1c([N+](=O)[O-])cc(C)c(C)c1[N+](=O)[O-]
active: [4] 14.4 µM | [6] 72.9 µM | [9] 17.1 µM | [13] 29.2 µM | [14] 73.2 µM | [15] 27.6 µM
inactive: [1] | [2] | [3] | [5] | [7] | [8] | [10] | [11] | [12]

C[N+]1(C)CCCCC1
inactive: [1] | [2] | [3] | [4] | [5] | [6] | [7] | [8] | [9] | [10] | [12] | [19] | [17] | [13] | [14] | [15] | [18]

CCCCN(CC)c1c([N+](=O)[O-])cc(C(F)(F)F)cc1[N+](=O)[O-]
active: [4] 6.46 µM | [5] 12.7 µM | [13] 31.6 µM | [15] 14.4 µM
inactive: [1] | [2] | [3] | [6] | [7] | [8] | [9] | [10] | [12] | [19] | [17] | [14] | [18]

CCOC(=O)CC(SP(=O)(OC)OC)C(=O)OCC (stereo not drawn)
active: [4] 21.9 µM | [14] 28.7 µM
inactive: [1] | [2] | [3] | [5] | [6] | [7] | [8] | [9] | [10] | [11] | [12] | [19] | [13] | [18]

CCOC(=O)COc1cc(-c2nn(C)c(OC(F)F)c2Cl)c(F)cc1Cl
active: [13] 15.5 µM | [15] 29.6 µM
inactive: [1] | [2] | [3] | [4] | [5] | [6] | [7] | [8] | [9] | [10] | [11] | [12] | [19] | [17] | [14] | [18]

Source: PubChem BioAssay (EPA / NIEHS)
